{"source": "PubChem BioAssay AID652154", "about": "(Broad Institute, 2013)", "note": "Hit rate of the full screen: of about 360,000 compounds, about 4,200 (1.2%) were called active. The full list was thinned out, with actives kept by preference. Unmarked numbers belong to inactive results.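 How the source made its calls: active means mean replicate inhibition at least 60% with every replicate also reaching 60%; inconclusive means only one of the two criteria is met; inactive means mean below 60% and not all replicates reaching 60%.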", "data": [{"experiment": "PAX8 transcriptional activity inhibition in RMG-I – RMG-I cells, luciferase, single concentration, primary screen (AID 652154);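 further: luciferase light reporting Pax8 driven TPO promoter activity; plate controls were median of neutral control wells for no effect and mitoxantrone controls for full effect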", "conditions": "RMG-I TPO-luciferase reporter, SteadyGlo, 24 h; at 12.6 µM; active compounds read high", "values": [{"smiles": "COc1ccccc1C1C2=C(COC2=O)Nc2cc3c(cc21)OCO3", "note": "(stereo not drawn)", "inhibition": "85.6% (active)"}, {"smiles": "CCOC(=O)c1c(C)[nH]c(C(=O)OCC(=O)c2ccc(OC)cc2OC)c1C", "inhibition": "-7.09%"}, {"smiles": "COCC(=O)N(C)C[C@H]1[C@@H](c2ccc(-c3cccnc3)cc2)[C@H](CO)N1C(C)=O", "inhibition": "0.314%"}, {"smiles": "COc1cc2ccccc2cc1C(=O)Nc1ccccc1C", "inhibition": "-95.1%"}, {"smiles": "C=C1C(=O)[C@]23C[C@H]1CCC2[C@@]1(C)C(C[C@@H]3O)[C@](C)(C(=O)O)CC[C@@H]1O", "note": "(stereo partly drawn)", "inhibition": "71.9% (active)"}, {"smiles": "O=C(C[C@H]1C=C[C@H](NC(=O)CC2CC2)[C@H](CO)O1)NCc1ccc(Cl)cc1", "inhibition": "0.511%"}, {"smiles": "O=S(=O)([N-]c1nc2ccccc2nc1-[n+]1ccc(Cc2ccccc2)cc1)c1ccc(Br)s1", "inhibition": "70.9% (active)"}, {"smiles": "C[C@@H]1CN([C@H](C)CO)C(=O)c2cccc(NC(=O)c3nc4ccccc4s3)c2O[C@@H]1CN(C)C", "inhibition": "-13.2%"}, {"smiles": "O=C(CC1CC1)N[C@@H]1C[C@@H]2O[C@H](CO)CC[C@@H]2O[C@@H]1CCc1ccc(C#Cc2ccccc2)cc1", "inhibition": "-44%"}, {"smiles": "COc1ccc(S(=O)(=O)N(C)C[C@H]2Oc3c(NC(=O)C4CCOCC4)cccc3C(=O)N([C@@H](C)CO)C[C@@H]2C)cc1", "inhibition": "-8.86%"}, {"smiles": "CN(C)C(=O)c1cccc(-c2ccc([C@H]3[C@@H](CO)N4C(=O)CN(C(=O)C5CC5)C[C@@H]34)cc2)c1", "inhibition": "-11.3%"}, {"smiles": "C[C@@H]1CN([C@H](C)CO)C(=O)c2c(c3ccccc3n2C)-c2ccccc2CO[C@H]1CN(C)S(=O)(=O)c1ccccc1F", "inhibition": "40.5%"}, {"smiles": "C[C@@H]1CN([C@@H](C)CO)S(=O)(=O)c2ccc(C#CCN(C)C)cc2O[C@@H]1CN(C)S(=O)(=O)c1cccc(F)c1", "inhibition": "-15.8%"}, {"smiles": "COc1ccc(CN2C(=O)C(CC(=O)NCCCCc3ccccc3)CC(C(=O)N3CCOCC3)=C2C)cc1", "note": "(stereo not drawn)", "inhibition": "91.4% (active)"}, {"smiles": "N#Cc1c(NC(=O)C2CCCO2)sc2c1CCCCC2", "note": "(stereo not drawn)", "inhibition": "-175%"}, {"smiles": "CCCNC(=O)N1[C@@H]2c3ccc(-c4ccccc4OC)c(=O)n3C[C@H]1[C@H](CO)[C@H]2C(=O)N(C)C", "inhibition": "-4.26%"}, {"smiles": "CCCNC(=O)N1CC2(C1)[C@@H](c1ccccc1)[C@@H](CO)N2C(=O)CC1CC1", "inhibition": "-12.2%"}, {"smiles": "O=C(c1ccc(F)cc1)N1CC(=O)N2[C@@H](CO)[C@@H](c3ccc(C#Cc4ccc(F)cc4)cc3)[C@@H]2C1", "inhibition": "87.7% (active)"}, {"smiles": "CS/C(=C\\C(=O)c1ccco1)Nc1ccccc1Cl", "inhibition": "30.8%"}, {"smiles": "O=C(C[C@H]1CC[C@H]2[C@@H](COC[C@@H](O)CN2Cc2cccc(C(F)(F)F)c2)O1)NCc1ccncc1", "inhibition": "-1.84%"}, {"smiles": "COc1ccccc1NC(=O)N1CCCCN2[C@H](CO)[C@H](c3ccc(C#CC4CC4)cc3)[C@@H]2C1", "inhibition": "8.7%"}, {"smiles": "CC(C)CC1NC(=O)c2cc(Cl)ccc2-n2c1nc1ccccc1c2=O", "note": "(stereo not drawn)", "inhibition": "6.69%"}, {"smiles": "CC(C)NC(=O)Nc1ccc2c(c1)C(=O)N([C@H](C)CO)C[C@@H](C)[C@@H](CN(C)C(=O)c1ccncc1)OCCCC[C@H](C)O2", "inhibition": "1.42%"}, {"smiles": "C/C=C/c1ccc([C@@H]2[C@H](CO)N(CC3CCCC3)C23CN(C(=O)CC)C3)cc1", "inhibition": "18.8%"}, {"smiles": "CC(=O)Nc1ccc(C=CC(=O)c2ccc([N+](=O)[O-])cc2)cc1", "inhibition": "15.2%"}, {"smiles": "C[C@@H]1CN([C@H](C)CO)C(=O)c2cccc(NS(=O)(=O)c3ccc(F)cc3)c2O[C@H]1CN(C)Cc1ccc(Oc2ccccc2)cc1", "inhibition": "16.4%"}, {"smiles": "O=C(NC1CCC1)[C@@H]1[C@@H](CO)[C@@H]2Cn3c(ccc(/C=C/c4ccccc4)c3=O)[C@@H]2N1Cc1ccncc1", "inhibition": "7.46%"}, {"smiles": "CC(=O)c1cccc(-c2cnc3c(NC=O)cc(-c4cccc(C(=O)N(C)C)c4)cn23)c1", "inhibition": "12.7%"}, {"smiles": "CN(c1cccc(NC(=O)c2ccc(CN3CCc4ccccc4C3)cc2)c1)S(C)(=O)=O", "inhibition": "72.6% (active)"}, {"smiles": "C[C@@H]1CN([C@@H](C)CO)C(=O)Cc2cc(NC(=O)Nc3ccc(F)cc3)ccc2O[C@@H]1CN(C)C", "inhibition": "-0.58%"}, {"smiles": "Cc1ccc(-c2nc3ccc(Br)cn3c2Cc2ccccc2C(F)(F)F)cc1", "inhibition": "-163%"}, {"smiles": "C[C@H](CO)N1C[C@H](C)[C@H](CN(C)C)Oc2c(NS(=O)(=O)c3ccc(Cl)cc3)cccc2C1=O", "inhibition": "-6.01%"}, {"smiles": "C[C@H](CO)N1C[C@H](C)[C@H](CN(C)C(=O)Nc2ccc3c(c2)OCO3)Oc2ccc(NS(=O)(=O)c3ccc(Cl)cc3)cc2CC1=O", "inhibition": "-20.9%"}, {"smiles": "Cc1cc(OC(=O)NCCc2ccc(F)cc2)ccc1F", "inhibition": "-1.24%"}, {"smiles": "CN(O)C(=S)c1ccccc1", "inhibition": "82% (active)"}, {"smiles": "C[C@H]1CN([C@@H](C)CO)S(=O)(=O)c2ccc(C3=CCCC3)cc2O[C@H]1CN(C)C(=O)Nc1ccc2c(c1)OCO2", "inhibition": "19.4%"}, {"smiles": "C=CCC[C@H](Cc1ccc(F)cc1)C(=O)OC[C@@H](Cc1c[nH]c2ccccc12)NC(=O)[C@H](CC=C)CC(=O)N[C@H](CO)Cc1ccccc1", "inhibition": "75.3% (active)"}, {"smiles": "C#Cc1cc(N2CCN(C(=O)c3ccoc3)CC2)n2nc(-c3cccc(Cl)c3)cc2n1", "inhibition": "107% (active)"}, {"smiles": "C[C@@H]1CN([C@H](C)CO)S(=O)(=O)c2ccc(C#CC3CCCCC3)cc2O[C@H]1CN(C)C(=O)Cc1ccncc1", "inhibition": "0.108%"}, {"smiles": "COc1cc(/C=N/NC(=O)c2ccc(N3CCCC3=O)cc2)ccc1O", "inhibition": "86.3% (active)"}, {"smiles": "COc1cccc(-c2ccc3c(c2)[C@@H]2[C@@H](CCN2S(=O)(=O)C2=NC(C)C=N2)[C@@H](CO)N3C)c1", "note": "(stereo partly drawn)", "inhibition": "19.4%"}, {"smiles": "Cc1ccc(-c2csc(NC(=O)C3=COCCO3)n2)cc1C", "inhibition": "-109%"}, {"smiles": "COc1cc2c(cc1OC)CN(C(=O)c1ccc(S(=O)(=O)N3CCCCCC3)cc1)CC2", "inhibition": "11.3%"}, {"smiles": "COc1ccc(NC(=O)N(C)C[C@H]2OCCCC[C@@H](C)Oc3ccc(NS(=O)(=O)c4ccc(F)cc4)cc3C(=O)N([C@@H](C)CO)C[C@@H]2C)cc1", "inhibition": "1.37%"}, {"smiles": "Cc1cc(C(=O)N/N=C\\C(Br)=C\\c2ccccc2)c(C)o1", "inhibition": "63% (active)"}, {"smiles": "CCS(=O)(=O)Nc1ccc2c(c1)C(=O)N(C)[C@@H]1CC[C@@H](CC(=O)NC)O[C@H]1CO2", "inhibition": "-18%"}, {"smiles": "COc1ccccc1S(=O)(=O)N(C)C[C@H]1Oc2cc(C#CCC3CCCC3)ccc2S(=O)(=O)N([C@@H](C)CO)C[C@H]1C", "inhibition": "77.3% (active)"}, {"smiles": "C[C@@H]1CN([C@H](C)CO)S(=O)(=O)c2ccc(C#CCC3CCCC3)cc2O[C@H]1CN(C)C(=O)CC1CC1", "inhibition": "23.3%"}]}]}
